SMILES strings stand for the structures. “And” between values parts separate entries of the source, which are not always exact repeats. Identical values can stand only once. The campaign covered roughly 370,000 compounds. About 2,300 (0.62%) were called active.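 Rule for the calls: active = lowest replicate activation of at least 40%, so every replicate reaches that level; inactive = the rest.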 The sample as a whole holds a higher share of actives than the screen did. Some compounds were tested as several samples or in several runs, with calls that do not always agree.

A short description of this assay: GLuc luminescence reporter in INS-1E cells, primary screen for activators of glucose-dependent secretion of insulin (AID 743287).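 Note: 0% = median of neutral control wells and 100% = median of IBMX positive control wells.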 Particulars: INS-1E GLuc reporter insulin secretion, 2-3 h, at 16.6 µM, stronger effect = higher value.
As to `CC(Cc1ccccc1)NC=O` (stereo not given), the activation was 3.77% (inactive).

For the compound `COc1ccc(C(=O)C2CCCN(Cc3ccc(C)s3)C2)cc1OC` (stereo not given), the activation was 53.8% (active).

Regarding `C=CCN1[C@@H]2CN(S(C)(=O)=O)C[C@H]1C2c1ccc(Br)cc1` (stereo not given in full), the activation was 17.3% (inactive).

As to `CC(C)Nc1nc(Cl)nc(NC(C)C)n1`, the activation is 50.3% (active).

On to `CCCCCCCCCCCCn1ccc(=N)cc1`, for which the activation is 212% (active).

As for `CC(Cc1ccccc1)NCCC(c1ccccc1)c1ccccc1` (stereo not given), the activation is 182% (active).

With `CCC(C)NC1(c2ccccc2)CCCCC1` (stereo not given), the activation is 12.2% (inactive).

For the compound `COC(=O)C[C@@H]1CC[C@@H]2NC[C@@H](O)COC[C@H]2O1`, the activation is 7.25% (inactive).

As to `COC(=O)[C@@H]1[C@@H](CO)[C@@H]2Cn3c(ccc(C4=CCCCC4)c3=O)[C@H]1N2CC1CC1`, the activation was 6.37% (inactive).

Consider `COc1ccccc1CN1[C@@H](CO)[C@@H](c2ccccc2)C12CN(C(=O)Cc1ccccc1)C2`, for which the activation was -6.56% (inactive).

Regarding `CCN(CC)C(=O)[C@@H]1C=C2c3cccc4[nH]c(Br)c(c34)C[C@H]2N(C)C1`, the activation is 13.7% (inactive).

On to `Cc1ccc(CN2CCCC(C(=O)c3ccc4c(c3)OCO4)C2)cc1C` (stereo not given), for which the activation was -7.76% (inactive).

As for `O=C(O)[C@H]1[C@H](CO)[C@H]2Cn3c(cccc3=O)[C@@H]1N2C(=O)c1ccccc1`, the activation was 0.382% (inactive).

Consider `FC(F)(F)CN1CC2NC(C1)C2c1ccc(Br)cc1` (stereo not given), for which the activation was -10.5% (inactive).

`COc1ccc2c(c1)[C@@]13CCCCC1[C@@H](C2)NCC3` (stereo not given in full): the activation was 8.42% (inactive).

Turning to `O=C(O)[C@H]1[C@H](CO)[C@H]2Cn3c(ccc(-c4ccccc4F)c3=O)[C@@H]1N2C(=O)c1cccnc1`, the activation was 19.1% (inactive).

As for `C[C@@H]1CN([C@H](C)CO)C(=O)CCCn2cc(nn2)CO[C@@H]1CN(C)C(=O)Oc1cccc2ccccc12`, the activation was -14.5% (inactive).

For the compound `COC(=O)C[C@H]1CC[C@H]2NC[C@@H](O)COC[C@@H]2O1`, the activation was 44% (active) and 14.5% (inactive).

`COC(=O)[C@H]1[C@H](CO)[C@H]2Cn3c(ccc(C4=CCCC4)c3=O)[C@@H]1N2C(=O)CC1CC1`: the activation is -1.71% (inactive).

For `CC(=O)N1C[C@@H]2C(c3ccc(Br)cc3)[C@H](C1)N2C` (stereo not given in full), the activation was 27.1% (inactive) and -21.4% (inactive).

Regarding `COc1cccc(CN2CCCC(C(=O)c3ccccc3SC)C2)c1O` (stereo not given), the activation is -0.167% (inactive).

As to `COc1cccc(-c2ccc3n(c2=O)C[C@H]2[C@H](CO)[C@@H](C(=O)O)[C@@H]3N2C(=O)c2cnccn2)c1`, the activation is 14.6% (inactive).

Turning to `Clc1ccc([C@@H]2CC3CCC2N3)cn1` (stereo not given in full), the activation was -8.41% (inactive).

For the compound `C/C=C/c1ccc(C2[C@@H]3CN(S(C)(=O)=O)C[C@H]2N3)cc1` (stereo not given in full), the activation was -6.54% (inactive).

Regarding `FC(F)(F)CN1CC2C(c3ccc(Br)cc3)C(C1)N2CC1CC1` (stereo not given), the activation is -3.91% (inactive).

For the origin of these results see PubChem BioAssay AID743287 (Broad Institute, 2014).
